Experimental data taken from PubChem BioAssay (NCATS).
Inconclusive results are not listed. Entries that show only a call come without a potency. The source made the active and inactive calls. Unless noted, the call rests on the fitted dose curve; in most records, active means well fitted curve in the direction sought with a large enough effect; inconclusive means small, poorly fitted or top-dose-only effect, or another doubt; inactive means no such curve, though single readings can be large; an effect the other way counts as inactive or inconclusive.

Experiments:
[1] = tested on: Zika virus NS2B-NS3 protease (unlinked complex); test: Primary screen GU Rhodamine qHTS for Zika virus inhibitors: Unlinked NS2B-NS3 protease assay (AID 1347159); further: nearly all actives have a fitted effect of over 60% in size; further: potency means the concentration at half of the fitted maximal effect
Procedure, shortened: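 Unlinked NS2B/NS3, 25 nM; Rhod110 peptide, 1.5 microM; compounds, up to 114 microM. Reaction run 15 min at RT in 10 mM Tris-HCl pH 8.0, 0.01% Tween 20; kinetic fluorescence change fitted with a 4-parameter Hill model.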

[2] = target: Cytochrome P450 2D6 (Homo sapiens) (UniProt P10635); test: Cytochrome P450 family 2 subfamily D member 6 (CYP2D6) small molecule antagonists: luciferase biochemical (cell-free) qHTS assay (AID 1645840; active means well fitted curve in the direction sought with a large enough effect in the repeat runs; an effect the other way counts as inactive or inconclusive; further: nearly all actives have a fitted effect of over 55% in size; further: potency means the concentration at half of the fitted maximal effect)
Chain of Cytochrome P450 2D6 (Homo sapiens) (P10635 whole entry, looked up): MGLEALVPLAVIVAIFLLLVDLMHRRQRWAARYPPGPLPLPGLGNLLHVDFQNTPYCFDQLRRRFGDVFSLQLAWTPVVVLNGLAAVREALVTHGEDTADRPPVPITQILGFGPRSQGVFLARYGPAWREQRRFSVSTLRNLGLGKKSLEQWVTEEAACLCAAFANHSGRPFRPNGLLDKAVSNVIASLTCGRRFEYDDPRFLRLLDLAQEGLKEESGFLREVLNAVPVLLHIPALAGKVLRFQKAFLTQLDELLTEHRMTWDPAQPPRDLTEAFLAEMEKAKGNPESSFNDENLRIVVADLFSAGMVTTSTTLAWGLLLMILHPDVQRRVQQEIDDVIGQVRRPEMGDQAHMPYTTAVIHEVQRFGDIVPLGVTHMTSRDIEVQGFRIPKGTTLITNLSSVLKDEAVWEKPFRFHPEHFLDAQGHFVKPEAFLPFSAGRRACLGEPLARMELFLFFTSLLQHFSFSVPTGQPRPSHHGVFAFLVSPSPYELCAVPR
Procedure, shortened: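 P450-Glo CYP2D6 system: proluciferin substrate converted by enzyme to luciferin, read by luminescence proportional to activity. Enzyme-substrate mix with compound 10 min at room temperature, then NADPH regeneration 1 h before detection reagent.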

[3] = Primary redox qHTS assay for identification of artifact compounds. (AID 1845223)
Procedure, shortened: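 Redox-cycling detection via DTT (250 uM final) oxidation coupled to Amplex Red (25 uM)/HRP (250 mU/mL) in HBSS. 15 min preincubation plus 30 min after DTT, room temperature. Ex/Em 525/598 nm; 4-parameter Hill fit against DMSO and 10 uM DA3003.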

PA-1 = test: Primary qHTS to identify gynecologic anti-cancer compounds using libraries of approved drugs and bioactive compounds (AID 1345084); conditions: Gynecologic cancer cell panel viability, ATPlite luminescence, 48 h; series mostly up to 57.5 µM; further: nearly all actives have a fitted effect of over 55% in size; further: potency means the concentration at half of the fitted maximal effect
Procedure, shortened: (§1)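 Cells, 1,000 per well, were allowed to settle for 16 h at 37 C before compound addition. Five concentrations were tested for 48 h, and viability was read by ATPlite luminescence after 15 min at room temperature.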

SKOV3 = test: as above; conditions: Gynecologic cancer cell panel viability, ATPlite luminescence, 48 h; series mostly up to 57.5 µM
Procedure, shortened: as §1

[4] = target: Cytochrome P450 2C9 (Homo sapiens) (UniProt P11712); test: Cytochrome P450 family 2 subfamily C member 9 (CYP2C9) small molecule antagonists: luciferase biochemical (cell-free) qHTS assay (AID 1645842; active means well fitted curve in the direction sought with a large enough effect in the repeat runs; an effect the other way counts as inactive or inconclusive; further: nearly all actives have a fitted effect of over 55% in size; further: potency means the concentration at half of the fitted maximal effect)
Chain of Cytochrome P450 2C9 (Homo sapiens) (P11712 whole entry, looked up): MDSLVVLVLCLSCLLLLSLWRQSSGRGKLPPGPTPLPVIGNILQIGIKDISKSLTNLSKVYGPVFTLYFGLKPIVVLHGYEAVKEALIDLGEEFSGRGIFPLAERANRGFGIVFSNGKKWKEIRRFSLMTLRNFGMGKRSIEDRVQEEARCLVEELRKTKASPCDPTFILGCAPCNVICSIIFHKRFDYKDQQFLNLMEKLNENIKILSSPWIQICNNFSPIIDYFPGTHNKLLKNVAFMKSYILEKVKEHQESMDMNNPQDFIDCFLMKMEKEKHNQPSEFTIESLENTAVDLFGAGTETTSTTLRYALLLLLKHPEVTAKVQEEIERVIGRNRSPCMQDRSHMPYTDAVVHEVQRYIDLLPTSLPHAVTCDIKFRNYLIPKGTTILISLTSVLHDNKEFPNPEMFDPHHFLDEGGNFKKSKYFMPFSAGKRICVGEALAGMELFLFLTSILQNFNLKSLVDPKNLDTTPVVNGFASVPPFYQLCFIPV
Procedure, shortened: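 P450-Glo CYP2C9 system: proluciferin substrate with enzyme in mix containing 0.4% BSA, 10 min at room temperature, then NADPH regeneration solution added and incubated 1 h at 37C. Detection reagent stopped reaction; luminescence read after 20 min as RLU.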

[5] = tested on: Zika virus NS2B-NS3 protease; test: Primary screen GU AMC qHTS for Zika virus inhibitors (AID 1347154); further: nearly all actives have a fitted effect of over 70% in size
Procedure, shortened: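 Unlinked Zika NS2B hydrophilic domain–NS3 protease complex at 25 nM in 10 mM Tris-HCl pH 8.0, 0.01% Tween 20, with an AMC peptide substrate. Fluorescence change (340/450 nm) over 15 min at room temperature, normalized to controls, fitted to 4-parameter Hill.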

CAOV3 = test: Primary qHTS to identify gynecologic anti-cancer compounds using libraries of approved drugs and bioactive compounds (AID 1345084); conditions: Gynecologic cancer cell panel viability, ATPlite luminescence, 48 h; series mostly up to 57.5 µM; further: nearly all actives have a fitted effect of over 55% in size; further: potency means the concentration at half of the fitted maximal effect
Procedure, shortened: as §1

[6] = Primary qHTS for small molecule stabilizers of the endoplasmic reticulum resident proteome: Secreted ER Calcium Modulated Protein (SERCaMP) assay (AID 1508630)
Procedure, shortened: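 The SH-SY5Y reporter protocol was run at 3 concentrations up to 38.3 uM (primary) or 11 concentrations (follow-up): 16 h compound, 100 nM thapsigargin for 4 h, then extracellular luciferase luminescence.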

[7] = target: Catechol O-methyltransferase (Homo sapiens) (UniProt P21964); test: Confirmatory Screen for Target Class Profiling of Small Molecule Inhibitors of Methyltransferases (AID 1745852; calls by dose curve); conditions: MTase-Glo luminescence, SAH detection, recombinant enzyme; measured here: COMT max response; stronger effect = lower value
Chain of Catechol O-methyltransferase (Homo sapiens) (P21964 whole entry, looked up): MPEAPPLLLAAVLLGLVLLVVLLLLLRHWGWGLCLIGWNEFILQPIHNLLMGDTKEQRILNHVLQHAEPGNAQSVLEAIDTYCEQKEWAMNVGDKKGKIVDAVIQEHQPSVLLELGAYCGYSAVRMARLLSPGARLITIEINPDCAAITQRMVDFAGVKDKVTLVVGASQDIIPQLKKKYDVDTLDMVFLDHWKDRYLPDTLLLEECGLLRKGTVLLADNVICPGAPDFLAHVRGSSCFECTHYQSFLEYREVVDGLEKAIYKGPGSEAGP

[8] = target: Guanidinoacetate N-methyltransferase (Homo sapiens) (UniProt Q14353); test: as above; conditions: activity change, negative = inhibition: at 57.3 µM (top of the series) unless noted
[9] = target: Nicotinamide N-methyltransferase (Homo sapiens) (UniProt P40261); test: as above; conditions: MTase-Glo luminescence, SAH detection, recombinant enzyme; measured here: NNMT max response; stronger effect = lower value
Chain of Nicotinamide N-methyltransferase (Homo sapiens) (P40261 whole entry, looked up): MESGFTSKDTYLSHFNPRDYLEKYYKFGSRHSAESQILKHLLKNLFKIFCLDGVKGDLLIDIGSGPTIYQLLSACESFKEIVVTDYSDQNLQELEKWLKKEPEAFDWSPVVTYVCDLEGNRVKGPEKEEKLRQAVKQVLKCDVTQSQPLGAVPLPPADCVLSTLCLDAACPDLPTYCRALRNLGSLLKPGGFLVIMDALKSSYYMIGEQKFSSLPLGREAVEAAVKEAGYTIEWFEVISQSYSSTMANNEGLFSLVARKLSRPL

[10] = target: Phenylethanolamine N-methyltransferase (Homo sapiens) (UniProt P11086); test: as above; conditions: MTase-Glo luminescence, SAH detection, recombinant enzyme; measured here: PNMT max response; stronger effect = lower value
Chain of Phenylethanolamine N-methyltransferase (Homo sapiens) (P11086 whole entry, looked up): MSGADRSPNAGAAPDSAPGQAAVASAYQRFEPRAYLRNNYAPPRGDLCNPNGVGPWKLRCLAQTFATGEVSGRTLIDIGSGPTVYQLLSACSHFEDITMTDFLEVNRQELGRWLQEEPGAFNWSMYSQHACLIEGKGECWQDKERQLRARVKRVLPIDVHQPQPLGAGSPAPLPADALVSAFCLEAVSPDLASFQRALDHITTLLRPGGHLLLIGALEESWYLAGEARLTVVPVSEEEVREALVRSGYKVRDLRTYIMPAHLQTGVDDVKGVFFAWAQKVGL

[11] = qHTS to identify inhibitors of the type 1 interferon - major histocompatibility complex class I in skeletal muscle: primary screen against the NCATS Mechanism Interrogation Plate v5.0 (MIPE) Libary (AID 1347411); further: potency means the concentration at half of the fitted maximal effect; nearly all actives have a fitted effect of over 65% in size
Procedure, shortened: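 IFN-beta-driven (4 ng/ml) HLA-B-HiBit expression in CRISPR-tagged C25cl48 myoblasts; compounds 11-pt, 1:3, max 46 uM, 24 hr exposure; lytic NanoLuc complementation luminescence.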

## Cc1nc(C)c2c(n1)N(Cc1ccc(-c3ccccc3-c3nn[nH]n3)cc1)C(=O)CC2
[1]
  Potency: inactive
[2]
  Potency: inactive
[3]
  Potency: inactive
PA-1
  Potency: inactive
SKOV3
  Potency: inactive

## CCOc1ccc(-c2nc(-c3cccc4c3CCC4NCCO)no2)cc1OCC (configuration not stated)
[1]
  Potency: inactive
[2]
  Potency: inactive
[4]
  Potency: inactive
PA-1
  Potency: inactive

## CCN(CC)c1ccc(C(=C2C=CC(=[N+](CC)CC)C=C2)c2cc(S(=O)(=O)O)ccc2S(=O)(=O)[O-])cc1
[5]
  Potency: inactive
[2]
  Potency: 15.5 µM (active)
[4]
  Potency: 13.8 µM (active)
CAOV3
  Potency: 28.2 µM (active)
PA-1
  Potency: 3.55 µM (active)

## CC1(C)SC2C(NC(=O)[C@H](C(=O)O)c3ccsc3)C(=O)N2C1C(=O)O (some centres not stated)
[1]
  Potency: inactive
[3]
  Potency: inactive
PA-1
  Potency: inactive

## COc1ccccc1-c1c[nH]c2ncc(-c3cncc(C(=O)N(C)C)c3)cc12
[1]
  Potency: inactive
[4]
  Potency: 3.38 µM (active)
PA-1
  Potency: 31.6 µM (active)

## COc1cccc(NC[C@@H](O)Cn2c3ccc(Br)cc3c3cc(Br)ccc32)c1
[2]
  Potency: 8.49 µM (active)
[4]
  Potency: inactive

## CC(C)n1cnc2c(Nc3cccc(Cl)c3)nc(NCCO)nc21
[1]
  Potency: inactive
[2]
  Potency: 16.9 µM (active)
[4]
  Potency: 9.52 µM (active)
PA-1
  Potency: inactive

## C=C1C(=O)O[C@@H]2[C@H]1[C@H](O)C[C@]1(C)[C@@H](O)CC=C(C)[C@@H]21
[3]
  Potency: inactive
PA-1
  Potency: inactive

## COc1ccc(-c2c(C)c(C(=O)NN3CCCCC3)nn2-c2ccc(Cl)cc2Cl)cc1
PA-1
  Potency: inactive
SKOV3
  Potency: inactive

## Cn1cnc(-c2nccc3c(=O)[nH]c(OCCCC(F)(F)F)nc23)c1
[3]
  Potency: inactive
CAOV3
  Potency: inactive
SKOV3
  Potency: 6.31 µM (active)

## CC(=O)Nc1ccc(C(=O)Nc2ccccc2N)cc1
[1]
  Potency: inactive
[3]
  Potency: inactive
CAOV3
  Potency: inactive
PA-1
  Potency: 7.08 µM (active)

## Clc1ccccc1CNCC1CCC(CNCc2ccccc2Cl)CC1 (configuration not stated)
[5]
  Potency: inactive
[6]
  Potency: inactive
[2]
  Potency: 0.151 µM (active)
[4]
  Potency: inactive
[3]
  Potency: inactive

## COc1ccc(-c2nc(-c3cc(C(F)(F)F)cc(C(F)(F)F)c3)n(Cc3ccc(C(N)=O)cc3)c2-c2ccc(OC)cc2)cc1
[1]
  Potency: inactive
[4]
  Potency: 5.35 µM (active)
[7]
  activity: 0.0984%
[8]
  activity change, negative = inhibition: -0.694%
[9]
  activity: -7.68%
[10]
  activity: -1.33%
PA-1
  Potency: inactive
SKOV3
  Potency: inactive

## Cc1ccn(-c2cc(Cl)ccc2[C@@H](Oc2cc(-c3ccc(C[C@H](N)C(=O)O)cc3)nc(N)n2)C(F)(F)F)n1
[1]
  Potency: inactive
[7]
  activity: -0.316%
[8]
  activity change, negative = inhibition: 0%
[9]
  activity: -31.2%
[10]
  activity: -1.43%
PA-1
  Potency: inactive
SKOV3
  Potency: inactive

## C=C1C(=O)O[C@@H]2C[C@@]3(C)CCC[C@H](C)C3=C[C@H]12
[1]
  Potency: inactive
[3]
  Potency: inactive
CAOV3
  Potency: inactive
PA-1
  Potency: inactive

## CCCc1c(C(C)C)nc(C(C)C)c([C@@H](C)O)c1-c1ccc(F)cc1O
[1]
  Potency: 14.1 µM (active)
[2]
  Potency: 2.39 µM (active)
[4]
  Potency: 4.77 µM (active)
[3]
  Potency: inactive
PA-1
  Potency: inactive

## CC[C@@H](C)[C@H]1C(=O)O[C@H](C(C)C)C(=O)N(C)[C@@H](C(C)C)C(=O)O[C@H](C(C)C)C(=O)N(C)[C@@H](C(C)C)C(=O)O[C@H](CC(C)C)C(=O)N1C
[1]
  Potency: inactive

## COC1CC(=O)C23C(=O)NC(CC(C)C)C2C(C)C(C)=CC3/C=C(\C)CCC(O)C1O (configuration not stated)
[1]
  Potency: inactive
[3]
  Potency: inactive
SKOV3
  Potency: inactive

## COc1cc2nc(N3CCN(C)CC3)nc(NC3CCN(Cc4ccccc4)CC3)c2cc1OC
[1]
  Potency: inactive
[7]
  activity: -1.25%
[8]
  activity change, negative = inhibition: 9.72%
[9]
  activity: -9.04%
[10]
  activity: 0.903%

## CC1CCC2(NC1)OC1CC3C4CC=C5CC(O[C@@H]6O[C@H](CO)[C@@H](O[C@@H]7O[C@@H](C)[C@H](O)[C@@H](O)[C@H]7O)[C@H](O)[C@H]6O[C@@H]6O[C@@H](C)[C@H](O)[C@@H](O)[C@H]6O)CCC5(C)C4CCC3(C)C1C2C (some centres not stated)
[1]
  Potency: inactive

## C=CC(=O)Nc1cccc(Nc2nc(Nc3ccc(Oc4ccnc(C(=O)NC)c4)cc3)ncc2F)c1
[1]
  Potency: inactive
[11]
  Potency: 18.6 µM (active)
[4]
  Potency: 1.51 µM (active)
[7]
  activity: -5.97%
[8]
  activity change, negative = inhibition: -5.15%
[9]
  activity: -53.4%
[10]
  activity: -10.6%
[3]
  Potency: inactive

## CCOP(=O)(Cc1ccc(C(=O)Nc2ccc(Br)cc2C#N)cc1)OCC
[1]
  Potency: inactive
CAOV3
  Potency: inactive
PA-1
  Potency: inactive

## CC(=O)Nc1nc2c(Oc3cc(-c4ccc(C(F)(F)F)cc4)ncn3)cccc2s1
[1]
  Potency: inactive
[4]
  Potency: 10.7 µM (active)
[3]
  Potency: inactive

## CCOc1cc(CNC2CCCC2)cc(Cl)c1OCc1ccc(Cl)cc1
[1]
  Potency: inactive
[2]
  Potency: 1.51 µM (active)
[4]
  Potency: 19 µM (active)

## Fc1ccc(C2CCNC[C@H]2COc2ccc3c(c2)OCO3)cc1 (some centres not stated)
PA-1
  Potency: inactive

## COC(=O)/C=C/C(=O)N(O)CCCCNCc1ccc(COC(=O)Nc2cccc3ccccc23)cc1
[1]
  Potency: inactive
[11]
  Potency: 13.1 µM (active)
[3]
  Potency: inactive
